Here are results for 11 molecules from PubChem BioAssay (EPA / NIEHS).

Where “and” joins values, the source holds several entries; their conditions need not be identical. Equal values may be shown once. Records with an inconclusive call do not appear. Calls of active or inactive are those of the source. How the source made its calls, unless noted: active means hit-call score of the fitted dose curve at least 0.9, where 1 is the maximum; inactive means score below 0.9.

The target in assay [1] is Retinoic acid receptor RXR-alpha (Homo sapiens) (UniProt P19793). In words: OT_NURR1_NURR1RXRa_0480: Odyssey Thera (OT) 8-hour HEK293T Protein Complementation Assay for Nurr1/retinoid X receptor (RXR) (AID 2283385; active means hit-call score of the fitted dose curve at least 0.9, where 1 is the maximum). The essentials:
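Interaction of Nurr1 with RXRα read as reconstituted reporter fluorescence in a HEK293T fragment-complementation system, 8 h post-treatment; increase over DMSO baseline analysed.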

For assay [2] the target is unchanged. In words: OT_NURR1_NURR1RXRa_1440: Odyssey Thera (OT) 24-hour HEK293T Protein Complementation Assay for Nurr1/retinoid X receptor (RXR) (AID 2283386; active means hit-call score of the fitted dose curve at least 0.9, where 1 is the maximum). The essentials: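 Gain in fluorescence, fitted relative to DMSO, reflects Nurr1–RXRα association in HEK293T cells after 24 h dosing. Bait and prey are each linked to a reporter-protein fragment that reassembles on interaction.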

Assay [3] addresses Peroxisome proliferator-activated receptor gamma (Homo sapiens) (UniProt P37231). Put plainly: OT_PPARg_PPARgSRC1_0480: Odyssey Thera (OT) 8-hour Protein-Complementation Assay for Peroxisome Proliferator-activated Receptor Gamma / SRC-1 Co-activator (AID 2283387; active means hit-call score of the fitted dose curve at least 0.9, where 1 is the maximum;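 further: nuclear to cytoplasmic split Venus YFP fluorescence ratio reporting PPARg SRC-1 interaction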). The essentials:
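Protein-fragment complementation of split Venus YFP reports PPARg/SRC-1 interaction in HEK293T (transfected 48 h before treatment), exposed 8 h. Readout: N/C fluorescence ratio at 488 nm from imaging, Draq5 for segmentation, positive fit relative to DMSO.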

The target is the same in assay [4]. In words: OT_PPARg_PPARgSRC1_1440: Odyssey Thera (OT) 24-hour Protein-Complementation Assay for Peroxisome Proliferator-activated Receptor Gamma/ SRC-1 Co-activator (AID 2283388; active means hit-call score of the fitted dose curve at least 0.9, where 1 is the maximum;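 further: nuclear to cytoplasmic ratio of reconstituted Venus YFP fluorescence in fixed imaged cells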). In a few lines:
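Cells carrying the PPARg/SRC-1 fragment-complementation reporter receive compound for 24 hours, are fixed and counterstained with Draq5, then imaged. Increased nuclear relative to cytoplasmic YFP fluorescence above DMSO baseline indicates binding activity.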

Read-out in assay [5]: Fatty acid synthase (Homo sapiens) (UniProt P49327)
In words: LTEA_HepaRG_FASN: Life Technologies and Expression Analysis (LTEA) Assay for Fatty Acid Synthase (FASN) using HepaRG (AID 2283448).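 On AC50: differentiated human HepaRG liver cells in serum-free induction medium.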 The settings on record: mRNA level, 48 h; actives raise or lower the signal. In a few lines:
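FASN transcript measured by TaqMan qRT-PCR, normalised to three housekeeping genes, after 48 h chemical exposure of HepaRG cells. Eight-point half-log series from 100 uM in 0.5% DMSO, duplicates; gain or loss fitted against vehicle.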

Read-out in assay [6]: Cyclin Dependent Kinase Inhibitor 1A (CDKN1A), CDKN1A (gene 1026)
In words: LTEA_HepaRG_CDKN1A: Life Technologies and Expression Analysis (LTEA) Assay for Cyclin Dependent Kinase Inhibitor 1A (CDKN1A) using HepaRG (AID 2283450). The settings on record: mRNA level, 48 h; actives raise or lower the signal. The essentials:
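Gain or loss of CDKN1A transcript is scored by bidirectional fitting against 0.5% DMSO vehicle. Human HepaRG cultures receive chemicals for 48 h across an 8-point series peaking at 100 uM; expression comes from qRT-PCR.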

Read-out in assay [7]: Cyclin D1 (CCND1), CCND1 (gene 595)
In words: LTEA_HepaRG_CCND1: Life Technologies and Expression Analysis (LTEA) Assay for Cyclin D1 (CCND1) using HepaRG (AID 2283451). The settings on record: mRNA level, 48 h; actives raise or lower the signal. The essentials:
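Expression change is measured by qRT-PCR in HepaRG cells after 48 h treatment across eight concentrations topping at 100 uM, with duplicate wells and DMSO (0.5%) serving as baseline for bidirectional fitting.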

Read-out in assay [8]: catalase (CAT), CAT (gene 847)
In words: LTEA_HepaRG_CAT: Life Technologies and Expression Analysis (LTEA) Assay for catalase (CAT) using HepaRG (AID 2283452). The settings on record: mRNA level, 48 h; actives raise or lower the signal. In a few lines: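 HepaRG cells in serum-free induction medium, 0.5% DMSO vehicle, exposed 48 h in duplicate over 8 half-log concentrations from 100 uM. CAT mRNA measured by qRT-PCR, normalized to ACTB, GAPDH, POLR2A; bidirectional fit versus DMSO.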

Read-out in assay [9]: flavin-containing dimethylaniline monooxygenases 3 (FMO3), FMO3 (gene 2328)
In words: LTEA_HepaRG_FMO3: Life Technologies and Expression Analysis (LTEA) Assay for flavin-containing dimethylaniline monooxygenases 3 (FMO3) using HepaRG (AID 2283453). The note with it: mRNA level, 48 h; actives raise or lower the signal. The essentials:
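FMO3 transcript quantified by TaqMan qRT-PCR against three housekeeping genes after 48 h chemical exposure of HepaRG cells. Eight-point half-log series, top 100 uM, 0.5% DMSO vehicle; phenobarbital 1mM induction control; up- or down-regulation fitted.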

Assay [10] in a line: CEETOX_H295R_11DCORT: CeeTox H295R High-throughput Steroidogenesis Assay for 11-Deoxycortisol (11DCORT) (AID 2283432).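 On AC50: 11-deoxycortisol secreted into the medium measured by LC-MS/MS.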 The settings on record: actives raise or lower the signal. The essentials:
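Human adrenal H295R cells were prestimulated with 10 uM forskolin for 48 h, then exposed to test chemical (0.1% DMSO final) for 48 h. Medium 11-deoxycortisol was quantified by MTBE extraction and HPLC-MS/MS; bidirectional fitting relative to DMSO.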

Assay [11] can be described thus: CEETOX_H295R_OHPREG: CeeTox H295R High-throughput Steroidogenesis Assay for OH-Pregnenolone (OHPREG) (AID 2283434). The settings on record: actives raise or lower the signal. In a few lines: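 H295R, 10 uM forskolin pre-stim 48 h; test chemical 48 h, 0.1% DMSO final. MTBE extraction, reverse-phase C18 HPLC-ESI+ MS/MS of medium. Gain/loss vs DMSO; viability by MTT in same wells.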

Assay [12] can be described thus: CEETOX_H295R_ANDR: CeeTox H295R High-throughput Steroidogenesis Assay for Androstenedione (ANDR) (AID 2283436). The settings on record: actives raise or lower the signal. The essentials:
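48 h chemical exposure, H295R cells, DMEM/F12 + ITS+ and Nu-Serum. Medium androstenedione: MTBE extraction, C18 reverse-phase HPLC, ESI+ MS/MS. Fit bidirectional vs DMSO; MTT viability in same wells.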

Assay [13] is described as follows: CEETOX_H295R_CORTIC: CeeTox H295R High-throughput Steroidogenesis Assay for Corticosterone (CORTIC) (AID 2283437).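 Further: corticosterone secreted into medium quantified by mass spectrometry.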 The note with it: actives raise or lower the signal. The essentials:
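48 h forskolin (10 uM) prestim, then 48 h chemical exposure, final DMSO 0.1%. Readout: corticosterone in medium by LC-MS/MS after MTBE extraction. Gain/loss fit vs DMSO; MTT viability in same wells.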

Assay [14] is described as follows: CEETOX_H295R_CORTISOL: CeeTox H295R High-throughput Steroidogenesis Assay for Cortisol (AID 2283438). The note with it: actives raise or lower the signal. In a few lines:
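Cortisol measured by HPLC-MS/MS after MTBE extraction of medium from H295R cells exposed 48 h to chemical (0.1% DMSO), following 48 h prestimulation with 10 uM forskolin. Viability assessed by MTT in the same wells.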

Assay [15] can be described thus: CEETOX_H295R_DOC: CeeTox H295R High-throughput Steroidogenesis Assay for DOC (AID 2283439). The settings on record: actives raise or lower the signal. In a few lines: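 11-Deoxycorticosterone quantified in medium by MTBE extraction and HPLC-MS/MS after 48 h chemical exposure (0.1% DMSO) of forskolin-primed (10 uM, 48 h) H295R cells. Same-well MTT viability; data fitted bidirectionally against DMSO.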

Assay [16] is described as follows: CEETOX_H295R_ESTRADIOL: CeeTox H295R High-throughput Steroidogenesis Assay for Estradiol (AID 2283440).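 Further: estradiol secreted into medium quantified by LC-MS/MS after dansyl derivatisation.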 The note with it: actives raise or lower the signal. In a few lines:
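Readout is estradiol in conditioned medium, quantified by reverse-phase HPLC-MS/MS against a 7-point standard curve. Cells: H295R, forskolin-stimulated, then dosed 48 h in 0.1% DMSO; activity fitted in both directions relative to DMSO.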

A short description of assay [17]: CEETOX_H295R_ESTRONE: CeeTox H295R High-throughput Steroidogenesis Assay for Estrone (AID 2283441). The settings on record: actives raise or lower the signal. In a few lines: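 Estrone secreted into medium quantified by LC-MS/MS after dansyl chloride derivatization, following 48 h chemical exposure (0.1% DMSO final) of forskolin-prestimulated (10 uM, 48 h) H295R cells; gain or loss fitted against DMSO; MTT viability in same wells.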

The nature of assay [18]: CEETOX_H295R_PROG: CeeTox H295R High-throughput Steroidogenesis Assay for Progesterone (PROG) (AID 2283442).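 On AC50: human H295R adrenal cells primed with 10 µM forskolin before dosing.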 The settings on record: actives raise or lower the signal. The essentials:
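Measured analyte is progesterone secreted by H295R cells at 48 h of chemical treatment, following 10 uM forskolin priming. Quantitation used HPLC-MS/MS against a 7-point standard curve; cytotoxicity was checked by MTT absorbance.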

Read-out in assay [19]: Tumor necrosis factor receptor superfamily member 6 (Homo sapiens) (UniProt P25445)
Put plainly: LTEA_HepaRG_FAS: Life Technologies and Expression Analysis (LTEA) Assay for Fas cell surface death receptor (FAS) using HepaRG (AID 2283447). The note with it: mRNA level, 48 h; actives raise or lower the signal. In a few lines: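 Differentiated HepaRG cells in serum-free induction medium were exposed 48 h to 8 half-log concentrations up to 100 uM in 0.5% DMSO, in duplicate. FAS mRNA was measured by qRT-PCR normalised to ACTB, GAPDH and POLR2A; bidirectional fit versus DMSO.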

Read-out in assay [20]: Cyclin D2 (CCND2), CCND2 (gene 894)
Put plainly: LTEA_HepaRG_CCND2: Life Technologies and Expression Analysis (LTEA) Assay for Cyclin D2 (CCND2) using HepaRG (AID 2283449).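 Further: CCND2 transcript measured by TaqMan qRT-PCR and normalised to three housekeeping genes.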 The settings on record: mRNA level, 48 h; actives raise or lower the signal. In a few lines: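 HepaRG, 48 h dosing, 8-pt half-log curve from 100 uM, 0.5% DMSO; duplicate wells. Readout: CCND2 transcript by microfluidic qRT-PCR, housekeeping-normalised; bidirectional fit vs DMSO baseline.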

Fatty acid synthase (Homo sapiens), sequence (P49327 whole entry, looked up): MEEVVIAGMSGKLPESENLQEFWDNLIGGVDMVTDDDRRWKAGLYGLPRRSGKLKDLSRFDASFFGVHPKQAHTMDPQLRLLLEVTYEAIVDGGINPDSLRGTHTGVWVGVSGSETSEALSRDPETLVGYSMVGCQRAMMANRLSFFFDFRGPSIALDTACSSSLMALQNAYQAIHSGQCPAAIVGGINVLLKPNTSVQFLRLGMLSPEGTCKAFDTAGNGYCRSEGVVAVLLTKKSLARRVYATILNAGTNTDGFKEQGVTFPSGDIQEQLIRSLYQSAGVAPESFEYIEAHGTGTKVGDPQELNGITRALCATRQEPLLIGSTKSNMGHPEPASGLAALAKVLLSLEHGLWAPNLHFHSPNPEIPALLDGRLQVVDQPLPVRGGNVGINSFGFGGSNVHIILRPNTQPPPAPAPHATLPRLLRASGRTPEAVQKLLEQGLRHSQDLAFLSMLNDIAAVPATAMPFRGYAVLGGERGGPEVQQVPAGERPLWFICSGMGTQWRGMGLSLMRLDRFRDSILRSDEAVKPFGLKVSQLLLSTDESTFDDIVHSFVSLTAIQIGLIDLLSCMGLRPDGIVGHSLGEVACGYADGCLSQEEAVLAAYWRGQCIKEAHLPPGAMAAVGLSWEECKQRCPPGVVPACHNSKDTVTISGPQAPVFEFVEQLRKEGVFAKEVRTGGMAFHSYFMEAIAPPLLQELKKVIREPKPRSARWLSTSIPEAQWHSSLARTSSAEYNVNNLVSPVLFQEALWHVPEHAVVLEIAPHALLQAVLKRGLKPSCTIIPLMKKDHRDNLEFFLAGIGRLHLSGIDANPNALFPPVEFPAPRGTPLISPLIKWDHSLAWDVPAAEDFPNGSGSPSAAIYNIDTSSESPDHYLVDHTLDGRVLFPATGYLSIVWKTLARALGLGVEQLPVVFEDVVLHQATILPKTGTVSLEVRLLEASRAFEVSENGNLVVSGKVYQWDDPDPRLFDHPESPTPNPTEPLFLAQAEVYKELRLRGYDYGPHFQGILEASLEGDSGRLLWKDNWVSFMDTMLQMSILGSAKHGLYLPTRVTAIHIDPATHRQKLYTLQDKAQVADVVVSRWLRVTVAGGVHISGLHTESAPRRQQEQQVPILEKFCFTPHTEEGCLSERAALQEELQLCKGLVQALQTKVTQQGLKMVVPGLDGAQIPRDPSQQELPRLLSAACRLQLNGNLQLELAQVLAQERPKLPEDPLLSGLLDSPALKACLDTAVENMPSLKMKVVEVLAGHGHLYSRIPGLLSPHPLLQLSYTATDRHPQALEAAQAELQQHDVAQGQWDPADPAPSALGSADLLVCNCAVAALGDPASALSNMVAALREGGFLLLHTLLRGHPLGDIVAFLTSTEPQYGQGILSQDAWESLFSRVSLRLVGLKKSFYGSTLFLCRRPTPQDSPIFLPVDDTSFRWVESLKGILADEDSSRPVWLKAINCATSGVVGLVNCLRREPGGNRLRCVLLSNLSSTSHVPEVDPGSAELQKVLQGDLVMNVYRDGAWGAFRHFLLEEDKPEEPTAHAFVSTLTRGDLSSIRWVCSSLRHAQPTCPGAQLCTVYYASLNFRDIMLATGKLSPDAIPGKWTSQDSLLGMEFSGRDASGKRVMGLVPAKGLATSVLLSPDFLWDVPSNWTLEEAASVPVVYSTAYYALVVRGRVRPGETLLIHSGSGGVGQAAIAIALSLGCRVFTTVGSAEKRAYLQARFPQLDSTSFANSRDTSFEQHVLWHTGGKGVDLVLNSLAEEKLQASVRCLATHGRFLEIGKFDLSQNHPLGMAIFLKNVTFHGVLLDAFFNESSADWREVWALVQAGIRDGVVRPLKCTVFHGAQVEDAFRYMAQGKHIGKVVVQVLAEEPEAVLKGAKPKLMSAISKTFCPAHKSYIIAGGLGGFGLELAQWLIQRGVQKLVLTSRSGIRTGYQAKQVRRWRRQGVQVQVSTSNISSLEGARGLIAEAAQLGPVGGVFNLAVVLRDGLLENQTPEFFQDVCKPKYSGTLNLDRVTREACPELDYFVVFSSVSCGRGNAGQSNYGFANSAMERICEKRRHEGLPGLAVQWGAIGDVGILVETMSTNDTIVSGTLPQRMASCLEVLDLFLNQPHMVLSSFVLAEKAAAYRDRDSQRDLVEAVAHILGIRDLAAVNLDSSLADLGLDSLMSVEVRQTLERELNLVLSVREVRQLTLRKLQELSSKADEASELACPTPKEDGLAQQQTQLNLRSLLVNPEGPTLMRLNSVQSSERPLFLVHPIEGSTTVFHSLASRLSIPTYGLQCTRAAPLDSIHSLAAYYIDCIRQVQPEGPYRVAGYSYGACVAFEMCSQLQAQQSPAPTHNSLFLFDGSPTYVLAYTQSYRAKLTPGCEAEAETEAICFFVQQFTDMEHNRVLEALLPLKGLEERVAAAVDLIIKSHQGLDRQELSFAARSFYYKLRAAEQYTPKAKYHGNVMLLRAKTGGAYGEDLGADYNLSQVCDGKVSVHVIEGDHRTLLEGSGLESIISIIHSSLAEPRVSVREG
Peroxisome proliferator-activated receptor gamma (Homo sapiens), sequence (P37231 whole entry, looked up, the tested form may be a part): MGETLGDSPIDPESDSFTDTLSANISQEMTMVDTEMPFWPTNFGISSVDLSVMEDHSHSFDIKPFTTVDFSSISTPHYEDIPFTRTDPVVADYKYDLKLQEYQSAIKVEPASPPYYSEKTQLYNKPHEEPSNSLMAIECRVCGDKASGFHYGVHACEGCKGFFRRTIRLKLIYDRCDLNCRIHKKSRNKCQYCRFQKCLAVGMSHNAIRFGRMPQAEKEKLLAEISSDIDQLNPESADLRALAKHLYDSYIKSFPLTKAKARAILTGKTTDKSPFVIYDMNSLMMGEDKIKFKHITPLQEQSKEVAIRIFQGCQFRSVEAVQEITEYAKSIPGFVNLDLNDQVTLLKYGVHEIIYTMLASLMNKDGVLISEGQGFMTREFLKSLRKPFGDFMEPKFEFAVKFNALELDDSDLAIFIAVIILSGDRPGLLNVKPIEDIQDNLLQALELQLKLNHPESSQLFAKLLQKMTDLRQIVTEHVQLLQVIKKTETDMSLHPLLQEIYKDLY
Retinoic acid receptor RXR-alpha (Homo sapiens), sequence (P19793 whole entry, looked up, the tested form may be a part): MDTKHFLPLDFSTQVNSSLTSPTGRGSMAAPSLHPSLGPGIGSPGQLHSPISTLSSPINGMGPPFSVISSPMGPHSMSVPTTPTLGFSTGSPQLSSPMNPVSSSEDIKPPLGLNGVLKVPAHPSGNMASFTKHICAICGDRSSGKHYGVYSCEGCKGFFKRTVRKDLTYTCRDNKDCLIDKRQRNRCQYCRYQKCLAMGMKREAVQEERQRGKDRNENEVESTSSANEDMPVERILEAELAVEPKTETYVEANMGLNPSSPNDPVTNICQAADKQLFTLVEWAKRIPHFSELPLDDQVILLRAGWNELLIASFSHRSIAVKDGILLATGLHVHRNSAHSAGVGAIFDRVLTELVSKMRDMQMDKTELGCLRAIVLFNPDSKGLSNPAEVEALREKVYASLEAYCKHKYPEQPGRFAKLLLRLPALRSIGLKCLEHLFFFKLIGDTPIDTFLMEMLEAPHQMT

On to `CN(C)C(=O)Nc1ccc(Cl)cc1`, for which the molecule was classed as inactive in assay [1], in assay [2], in assay [3], in assay [4], in assay [5] and in [6]. Moreover, the outcome in [7], in assay [8] and in assay [9] was inactive.

Broadly, the AC50 is the concentration giving half of the maximal activity seen. For `CNC(=O)Oc1cccc2c1OC(C)(C)C2`, the molecule was called inactive in [1], in [2], in [3], in assay [10], in assay [11] and in assay [12]. The molecule was called inactive in [13], in assay [14], in assay [15], in [16], in assay [18] and in [19]. In addition, the call in assay [5], in assay [20], in [6], in [7], in assay [8] and in assay [9] was inactive. Also, in assay [17], the AC50 was 0.494 µM (active).

For `N#CC(Br)(Br)C(N)=O`, the molecule was classed as inactive in [1], in assay [2], in [3], in [11], in assay [5] and in assay [20]. Further, the call in assay [6], in assay [7], in [8] and in assay [9] was inactive. Further, the AC50 in assay [18] is 50 µM (active).

Take `CC(C)(O)c1cnn2c(-c3ccc(F)c(-c4c(F)cccc4C#N)c3)cnc2n1`: the AC50 in [1] was 84.7 µM (active) and 91.1 µM (active); in [2], 86.8 µM (active) and 75.3 µM (active); in [3], 92.9 µM (active) and 93.2 µM (active); in [18], 0.251 µM (active). The molecule was called inactive in assay [10], in [11], in assay [12], in [13], in assay [14] and in [15]. The outcome in assay [19], in assay [5], in assay [20], in assay [6], in assay [7] and in assay [9] was inactive.

`COC(=O)Nc1nc2ccccc2[nH]1`: the call in assay [1], in assay [2], in assay [3], in assay [4], in assay [5] and in assay [6] was inactive. Moreover, the call in assay [7], in [8] and in assay [9] was inactive.

For the molecule `c1ccc2c(c1)-c1cccc3cccc-2c13`, the result in assay [1], in assay [2], in [3], in [20], in [6] and in assay [7] was inactive. Also, the molecule was called inactive in assay [9]. Besides, the AC50 in assay [11] was 14 µM (active); in [18], 4.8 µM (active); in [5] it was 69.1 µM (active).

For `CC(C)COC(=O)c1ccccc1C(=O)OCC(C)C`, the result in assay [1], in assay [2], in assay [3], in assay [19], in assay [5] and in assay [20] was inactive. The call in assay [6], in assay [7], in assay [8] and in assay [9] was inactive.

With `C[N+](C)(C)CC1CO1` (configuration not stated), the outcome in [1], in assay [2], in assay [3], in assay [5], in assay [20] and in assay [6] was inactive. In addition, the call in assay [7] and in assay [9] was inactive.

As for `Nc1ccc(Cc2ccc(N)cc2)cc1`, the molecule was called inactive in assay [1], in [2], in assay [3], in assay [13], in assay [19] and in assay [5]. The molecule was classed as inactive in assay [6], in [7] and in assay [9]. Further, the AC50 in assay [10] is 40.3 µM (active); in [11], 4.31 µM (active); in assay [14], 24 µM (active); in assay [15], 65.5 µM (active); in assay [18], 3.84 µM (active).

With `OCCOCCO`, the molecule was classed as inactive in assay [1], in [2], in [3], in assay [5], in assay [20] and in assay [6]. The molecule was called inactive in [7] and in [9].

Take `CCC12COCN1COC2`: the call in assay [1], in [2], in assay [3], in assay [5], in assay [20] and in assay [6] was inactive. The call in assay [7] and in [9] was inactive.
